PubChem BioAssay (NCI)
Compounds without any hit were thinned out: in the full panel of roughly 79,000, 15% have a hit. A number with no mark means an inactive call. The source made the active and inactive calls. Cut-off read from the data, not from the text of the source: active = growth inhibition above about 70%; inactive = the rest.

Columns and labels:
[1] = NCI Yeast Anticancer Drug Screen. Data for the rad50 strain (AID 155);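 note: 0% = growth of vehicle-only cultures of the same strain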; conditions: S. cerevisiae rad50 strain growth inhibition, stronger effect = higher value
Summary of the method: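 Genetically altered yeast (DNA repair pathway); compound treatment; growth inhibition vs vehicle ctrl.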

[2] = NCI Yeast Anticancer Drug Screen. Data for the mec2-1 strain (AID 157); conditions: S. cerevisiae mec2-1 strain, stronger effect = higher value
Summary of the method: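 Using mec2-1 yeast: add compound, measure growth, express inhibition versus vehicle-treated cultures.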

[3] = NCI Yeast Anticancer Drug Screen. Data for the sgs1 mgt1 strain (AID 161);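 note: 0% = growth of cultures given vehicle only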; conditions: S. cerevisiae sgs1 mgt1 strain, stronger effect = higher value
Summary of the method: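 Compounds are added to genetically altered yeast, and growth is compared with cultures given vehicle alone to give percent inhibition.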

[4] = NCI Yeast Anticancer Drug Screen. Data for the cln2 rad14 strain (AID 165);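 note: 0% = growth equal to vehicle treated cultures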; conditions: S. cerevisiae cln2 rad14 strain, stronger effect = higher value
Summary of the method: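 Yeast strain cln2 rad14, bearing defects in cell cycle control and DNA repair, serves as the test system; values reflect growth inhibition compared with vehicle.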

[5] = NCI Yeast Anticancer Drug Screen. Data for the bub3 strain (AID 167); conditions: S. cerevisiae bub3 mutant strain, stronger effect = higher value
Summary of the method: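 Yeast carrying a defined mutation is treated with each compound, and growth is compared with that of vehicle-exposed cells to give inhibition.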

[6] = NCI Yeast Anticancer Drug Screen. Data for the mlh1 rad18 strain (AID 175); conditions: S. cerevisiae mlh1 rad18 strain growth inhibition, stronger effect = higher value
Summary of the method: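 Steps: expose repair-defective yeast to compound; measure growth; express inhibition against vehicle-treated controls.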

[7] = at 5.0 µM (retest, dose inferred, filed as 0.5)
[8] = at 50.0 µM (retest, dose inferred, filed as 5.0)

| SMILES | growth inhibition [1, 7] | growth inhibition [1, 8] | growth inhibition ([1]; at 50.0 µM) | growth inhibition [2, 7] | growth inhibition [2, 8] | growth inhibition ([2]; at 50.0 µM) | growth inhibition [3, 7] | growth inhibition [3, 8] | growth inhibition ([3]; at 50.0 µM) | growth inhibition [4, 7] | growth inhibition [4, 8] | growth inhibition ([4]; at 50.0 µM) | growth inhibition [5, 7] | growth inhibition [5, 8] | growth inhibition ([5]; at 50.0 µM) | growth inhibition [6, 7] | growth inhibition [6, 8] | growth inhibition ([6]; at 50.0 µM) |
| --- | --- | --- | --- | --- | --- | --- | --- | --- | --- | --- | --- | --- | --- | --- | --- | --- | --- | --- |
| Nc1nn2c(C(Br)Br)cc(C(Br)Br)nc2c1[N+](=O)[O-] | 100% (active) | 100% (active) | 99.5% (active) | 100% (active) | 100% (active) | 99.5% (active) | 100% (active) | 100% (active) | 99.5% (active) | 99% (active) | 99% (active) | 99.4% (active) | 100% (active) | 100% (active) | 99.5% (active) | 100% (active) | 100% (active) | 99.5% (active) |
| C=CC[P+](CC[P+](CC=C)(c1ccccc1)c1ccccc1)(c1ccccc1)c1ccccc1 | -2% | -3% | 2.6% | -1% | -4% | -0.25% | -2% | 1% | 16.6% | -5% | -10% | -31.6% | -3% | -3% | 6.8% | 1% | -1% | 52.2% |
| CCCCN(CCCC)CC(O)c1cccc2c(Cl)cccc12 (stereo not given) | 15% | 54% | 86.5% (active) | 8% | 75% (active) | 71.7% (active) | 13% | 93% (active) | 88.5% (active) | 8% | 57% | 89.7% (active) | 13% | 82% (active) | 94.8% (active) | 24% | 88% (active) | 70.5% (active) |
| COc1cccc2c1[n+]([O-])c1cccc(O)c1[n+]2[O-] | 98% (active) | 99% (active) | 91.4% (active) | 99% (active) | 100% (active) | 90.4% (active) | 100% (active) | 100% (active) | 87.5% (active) | 93% (active) | 99% (active) | 88.4% (active) | 99% (active) | 100% (active) | 84.2% (active) | 97% (active) | 99% (active) | 91.7% (active) |
| COC(=O)c1cc[nH]c(=O)c1 | -150% | -166% | 9.2% | -48% | -56% | 12.2% | -62% | -68% | 11.4% | -55% | -70% | -18.8% | -71% | -86% | 0.55% | -138% | -122% | 60.8% |
| Cc1ccc(NC(=S)SCc2ccc3c(c2)OCO3)cc1Br | 46% | 96% (active) | 89.8% (active) | 29% | 98% (active) | 91.8% (active) | 55% | 98% (active) | 91.9% (active) | 52% | 98% (active) | 88.5% (active) | 58% | 99% (active) | 91% (active) | 36% | 97% (active) | 89.8% (active) |
| Cc1ccc(/C=N\NC(=S)N/N=C/c2ccc(C)cc2)cc1 | -6% | 98% (active) | 30.3% | 2% | 99% (active) | 40% | 2% | 99% (active) | 74.8% (active) | -43% | 98% (active) | 20% | -4% | 99% (active) | 94.5% (active) | 0% | 98% (active) | 59% |
| Clc1ccc(C2=CCN3CC=C(c4ccc(Cl)cc4)C23)cc1 | 24% | 18% | 99.8% (active) | 1% | 42% | 99.9% (active) | 32% | 46% | 100% (active) | 13% | 5% | 99.6% (active) | 17% | 41% | 99.8% (active) | 18% | 39% | 99.8% (active) |
| COC12C=CC(CC1)c1c2c(O)c2ncccc2c1O (stereo not given) | -4% | 67% | 78.6% (active) | -3% | 40% | 34.9% | -5% | 47% | 72.5% (active) | -4% | 23% | 21.9% | 3% | 77% (active) | 90.3% (active) | -6% | 52% | 48.3% |
| CC(=O)Nc1ccc(C(C)(C)c2ccc(C)cc2)cc1 | 0% | 95% (active) | -4.5% | 0% | 98% (active) | -12.2% | -1% | 96% (active) | 24.1% | 2% | 96% (active) | 3.75% | 4% | 97% (active) | 57.5% | -1% | 96% (active) | -2.15% |
